Source: ChEMBL document CHEMBL1201862, “PubChem BioAssay data set” (2004)
The campaign covered roughly 400,000 compounds. About 2,100 (0.53%) were called active. Not shown: some 14% with an inconclusive outcome. No rule for the calls is given here. The sample as a whole holds a higher share of actives than the screen did.

These molecules were tested against Ataxin-2 (Homo sapiens) (UniProt Q99700) (assay: qHTS for Inhibitors of ATXN expression.).
Assay type: functional

Sequence of Ataxin-2 (Homo sapiens) (Q99700 whole entry): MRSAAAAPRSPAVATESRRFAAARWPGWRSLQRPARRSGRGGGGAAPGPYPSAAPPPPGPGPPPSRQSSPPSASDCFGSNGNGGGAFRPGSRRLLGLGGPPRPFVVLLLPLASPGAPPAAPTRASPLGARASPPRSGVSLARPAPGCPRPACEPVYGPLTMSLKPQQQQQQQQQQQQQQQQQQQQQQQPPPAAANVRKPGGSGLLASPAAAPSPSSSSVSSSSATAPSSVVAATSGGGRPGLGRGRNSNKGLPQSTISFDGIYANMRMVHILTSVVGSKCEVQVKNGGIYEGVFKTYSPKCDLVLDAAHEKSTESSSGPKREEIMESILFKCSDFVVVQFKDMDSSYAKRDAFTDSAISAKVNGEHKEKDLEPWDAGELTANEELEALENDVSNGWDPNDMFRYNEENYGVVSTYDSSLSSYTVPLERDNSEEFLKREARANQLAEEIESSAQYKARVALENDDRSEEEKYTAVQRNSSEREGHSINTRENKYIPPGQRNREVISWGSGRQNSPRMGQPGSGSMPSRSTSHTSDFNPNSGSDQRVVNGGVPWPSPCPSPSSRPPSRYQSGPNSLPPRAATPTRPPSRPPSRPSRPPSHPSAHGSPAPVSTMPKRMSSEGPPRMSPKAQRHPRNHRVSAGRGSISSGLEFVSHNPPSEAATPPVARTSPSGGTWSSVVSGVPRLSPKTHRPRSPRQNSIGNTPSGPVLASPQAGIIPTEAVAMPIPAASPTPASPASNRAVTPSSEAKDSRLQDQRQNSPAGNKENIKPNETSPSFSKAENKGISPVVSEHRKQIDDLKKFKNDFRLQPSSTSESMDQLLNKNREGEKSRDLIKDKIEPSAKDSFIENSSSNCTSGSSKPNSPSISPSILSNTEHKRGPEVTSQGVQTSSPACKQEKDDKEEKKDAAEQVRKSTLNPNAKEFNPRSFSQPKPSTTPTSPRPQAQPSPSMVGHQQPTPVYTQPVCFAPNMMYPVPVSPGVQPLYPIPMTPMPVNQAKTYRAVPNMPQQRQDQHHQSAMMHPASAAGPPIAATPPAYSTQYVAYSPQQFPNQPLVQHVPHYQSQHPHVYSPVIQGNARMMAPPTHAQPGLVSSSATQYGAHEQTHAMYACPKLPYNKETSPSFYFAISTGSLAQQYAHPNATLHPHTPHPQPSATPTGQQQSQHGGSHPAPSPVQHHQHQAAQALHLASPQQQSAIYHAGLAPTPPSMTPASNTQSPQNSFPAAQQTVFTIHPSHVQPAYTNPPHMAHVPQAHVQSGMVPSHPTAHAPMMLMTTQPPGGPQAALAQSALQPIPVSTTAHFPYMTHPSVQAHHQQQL

Row | Compound | Potency
1 | CCOc1ccc(NC(=O)CN2CCN(CC(=O)Nc3ccccc3OC)CC2)cc1 | inactive
2 | Cc1ccc(C)n1NC(=O)c1ccc([N+](=O)[O-])cc1 | inactive
3 | O=C(NCC1CCCO1)c1nn2c(C(F)(F)F)cc(-c3cccs3)nc2c1Br (configuration not stated) | inactive
4 | COc1ccc(CNC(=O)C(C#N)c2nc3ccccc3nc2N2CCCC2)cc1 (configuration not stated) | inactive
5 | C/C(=N\NC(=O)CN1CCN(c2ccc(F)cc2)CC1)c1ccco1 | inactive
6 | CC(=O)OCCCCCCCCCCC[N+]1(C)CCCCC1 | inactive
7 | COC(=O)c1ccc(C)c(NC(=O)CSc2nc3nc(O)cc(O)c3s2)c1 | inactive
8 | Cc1ccc(OCC(=O)Nc2ccc(Cl)cc2)c(-n2nc3ccccc3n2)c1 | 39.8 µM (active)
9 | O=C(Nc1ccc[n+](-c2nc3ccccc3nc2[N-]S(=O)(=O)c2ccccc2)c1)c1ccc(Cl)cc1 | 11.2 µM (active)
10 | CCN1CCN(c2cc(-c3ccccc3)nc3cc(-c4cccc(F)c4)nn23)CC1 | 17.8 µM (active)
11 | O=C(CCl)Nc1cccc(S(=O)(=O)NC2=NCCC2)c1 | 12.6 µM (active)
12 | CC(C)(C)c1ccc(C(O)c2nc(-c3ccccc3Cl)c[nH]2)cc1 (configuration not stated) | 39.8 µM (active)
13 | N#Cc1c(N2CCCC2)ccc(Br)c1Cl | inactive
14 | CCN(c1ccc(N/C=C2/C(=O)N(Cc3ccc(OC)cc3)C(=O)c3ccccc32)cc1)C(C)C | inactive
15 | C/C(=N\NC(=O)c1ccc(-n2cnnn2)cc1)c1ccc(Cl)cc1 | inactive
16 | CCN1CCCC(OC(=O)c2cc(-c3ccc(C)cc3)nc3ccccc23)C1 (configuration not stated) | inactive
17 | O=S(=O)(NC1CCSc2ccccc21)c1ccc(Cl)nc1 (configuration not stated) | inactive
18 | COC(=O)c1ccc(NC(=O)c2cccc(N3C(=O)C4C5C=CC(C6CC56)C4C3=O)c2)cc1 (configuration not stated) | 39.8 µM (active)
19 | CNc1nc(NCC2CCCCC2)c2sccc2n1 | 12.6 µM (active)
20 | Cc1cc(OCC(=O)OCC(=O)NC2CCCCCC2)ccc1Cl | inactive
21 | Cc1cc(C)c2c(N)c3cccc(C)c3nc2n1 | inactive
22 | CN1CCN(/N=C/c2ccc(N(c3ccccc3)c3ccccc3)cc2)CC1 | 31.6 µM (active)
23 | Nc1c(S(=O)(=O)c2ccccc2)c2nc3ccccc3nc2n1/N=C/c1cccc(O)c1 | 39.8 µM (active)
24 | CCCSc1nnc(NC(=O)c2sc3nc(-c4cccs4)ccc3c2N)s1 | inactive
25 | CNC(=O)/C(C#N)=C/c1c(N2CCN(c3ccccc3)CC2)nc2c(C)cccn2c1=O | inactive

Row | Compound | Potency
26 | CCOc1ccc(/C=C/c2nc(C#N)c(NCCCOC)o2)cc1 | inactive
27 | Nc1nc(-c2ccccc2)c(N=Nc2ccccc2Cl)s1 | 31.6 µM (active)
28 | COc1ccc(-c2cc3ccc(O)cc3oc2=O)cc1OC | inactive
29 | O=C(CN(Cc1ccc(F)cc1)C(=O)CCC(=O)Nc1nccs1)NCc1ccccc1 | inactive
30 | c1ccc2c(-c3ccc(OCCN4CCCCC4)cc3)c(-c3ccsc3)sc2c1 | 39.8 µM (active)
31 | O=c1c(Cl)c(Cl)cnn1Cc1ccc(F)cc1 | 39.8 µM (active)
32 | CCCC[n+]1c2ccccc2cc2ccccc21 | inactive
33 | COc1cc2cc(C(=O)N3CCN(Cc4ccc5c(c4)OCO5)CC3)c(=O)oc2cc1OC | inactive
34 | C#CCOCCOCCOCCNc1nc(N2CCOCC2)nc(N2CCN(C(=O)[C@H]([C@@H](C)CC)n3cc([C@@H](N)Cc4ccc(O)cc4)nn3)CC2)n1 | 35.5 µM (active)
35 | COc1cc2c(cc1OC)CN(S(=O)(=O)c1ccccc1F)CC2 | inactive
36 | COc1ccc(C[C@H]2CN3C(=NC[C@@H]3Cc3ccc(O)cc3)N2CCNC(=O)c2ccc(C)c(Br)c2)cc1 | 39.8 µM (active)
37 | Cc1cc2cc(C#N)c(NCCN=C(S)NCCCN3CCOCC3)nc2cc1C | inactive
38 | COc1ccc2nc(Nc3ccccc3)sc2c1 | inactive
39 | Nc1c(S(=O)(=O)c2cccs2)c2nc3ccccc3nc2n1/N=C/c1cccc(O)c1 | 39.8 µM (active)
40 | CCCc1ccc(C2Sc3ccccc3NC3=C2C(=O)c2ccccc23)cc1 (configuration not stated) | 31.6 µM (active)
41 | COc1ccc(CCNC(=O)CCS(=O)(=O)c2ccc3nc(C)sc3c2)cc1OC | inactive
42 | CC/N=c1\scc(-c2ccc(F)cc2)n1/N=C/c1ccccn1 | inactive
43 | COc1cc2c3nnc(-c4ccccc4)c-3cn(Cc3ccccc3F)c2cc1OC | inactive
44 | CCOC(=O)C(C)(C)N(Cc1cccc(C)c1)S(=O)(=O)c1ccc(Cl)c([N+](=O)[O-])c1 | 39.8 µM (active)
45 | CCS(=O)(=O)N1Cc2ccccc2CC1C(=O)N(C)CC(=O)Nc1ccc(OC)cc1 (configuration not stated) | inactive
46 | Nc1ccc2c3[nH]c4cc(N)ccc4cc-3nc2c1 | inactive
47 | c1cc2cc(CNc3nc(NCC4CC4)nc4ccsc34)ccc2o1 | 25.1 µM (active)
48 | CC1=CC(C)(C)Nc2ccc(OC(=O)CCN3C(=O)c4ccccc4C3=O)cc21 | 25.1 µM (active)
49 | CCCCC[C@@H](C)N1C[C@H](COCc2ccccc2)Oc2cc(N3CCC[C@H]3CO)ccc2S1(=O)=O | 10 µM (active)
50 | CC1CCc2sc(C(=O)OCC(=O)NC(C)C)cc2C1 (configuration not stated) | inactive

Row | Compound | Potency
51 | COc1ccc(CCN2C(=O)CS/C2=N/NC(=O)c2ccccc2F)cc1OC | inactive
52 | CCOC(=O)c1cc2c(=O)n3ccccc3nc2n(CCOC)/c1=N/C(=O)c1c(-c2c(F)cccc2Cl)noc1C | inactive
53 | COC(=O)c1ccc(COc2ccc(C(C)(C)C)cc2)o1 | inactive
54 | CCN(CC)c1c([N+](=O)[O-])c(=O)n(CC)c2ccccc12 | inactive
55 | COc1ccc2[nH]c(CN3CCN(CCC(C)C)C(CCO)C3)c(C)c2c1 (configuration not stated) | inactive
56 | O=S(=O)(Nc1nc2n(n1)C(c1ccc(F)cc1)C=C(c1ccc(Cl)cc1)N2)c1ccccc1 (configuration not stated) | inactive
57 | O=[N+]([O-])c1cc2c(cc1/C=N/n1cnnc1)OCO2 | inactive
58 | COc1ccc(N2CCN(C(=O)COC(=O)CCc3ccccc3)CC2)cc1 | inactive
59 | COc1ccc2[nH]c(C(=O)N(Cc3ccccn3)Cc3ccccn3)cc2c1 | inactive
60 | CC(C)n1/c(=N/C(=O)c2ccco2)c(C#N)cc2c(=O)n3ccccc3cc21 | inactive
61 | Cc1ccc(CNCc2c(C(=O)O)n(Cc3ccc(C)cc3)c3cc(C)ccc23)cc1 | 22.4 µM (active)
62 | O=C(CSc1nnc(NC(=O)c2ccccc2[N+](=O)[O-])s1)NC1CCCC1 | inactive
63 | O=C(C[n+]1ccccc1)NN=Cc1cc(Br)cc(Br)c1O | inactive
64 | CN(NC(=O)COc1ccccc1)C1=NS(=O)(=O)c2ccccc21 | inactive
65 | CCOc1ccc(NC(=O)/C(=C/Nc2ccccc2)C(C)=O)cc1 | inactive
66 | Cc1cc(=O)n2nc(N3CCCC3C(=O)Nc3ccc(C(C)C)cc3)sc2n1 (configuration not stated) | inactive
67 | COc1ccc(-c2cc(=O)oc3cc(OC(=O)C4CCCCC4)c(Cl)cc23)cc1 | inactive
68 | CCC1=Nc2cc(C(=O)N3CCC(C)CC3)ccc2Sc2ccc(C)cc21 | 28.2 µM (active)
69 | COc1ccc2c(c1)c(=Cc1ccc(N(C)C)cc1)c1cc(-c3ccccc3)[n+](C)n12 | 17.8 µM (active)
70 | CCN(CC)c1ccc(-n2nc3cc(C)c(NC(=O)c4ccccc4F)cc3n2)cc1 | inactive
71 | COc1ccc2c(Sc3ccc(Cl)cc3)c(C(=O)NCCCN3CCCCC3)[nH]c2c1 | 39.8 µM (active)
72 | COC(=O)c1cc(-c2ccc(Br)cc2)c2c(=O)n(C)c(=O)n(C)c2n1 | inactive
73 | NC(=O)c1nsc(C(=O)N(c2cccc(O)c2)C(C(=O)NC2CCCC2)c2ccc(Cl)cc2)c1N (configuration not stated) | inactive
74 | CCOc1ccc(C(=O)NCC(c2ccc(Cl)cc2)N2CCCCC2)cc1 (configuration not stated) | 14.1 µM (active)
75 | COc1ccc2c(Sc3ccccc3)c(C(=O)N3CCC(C)CC3)[nH]c2c1 | 39.8 µM (active)

Row | Compound | Potency
76 | COc1ccc(OC)c2sc(N(CCN(C)C)C(=O)/C=C/c3cccs3)nc12 | 28.2 µM (active)
77 | COc1ccc2c(C#N)c3ccccn3c2c1 | inactive
78 | Cc1nc2c(sc(=S)n2Cc2ccco2)c(=O)n1CC(=O)Nc1ccc(F)cc1 | 39.8 µM (active)
79 | O=C(NN/C=C1\C(=O)N(c2ccccc2Cl)C(=O)c2ccccc21)c1cccnc1 | inactive
80 | CN(/N=C/c1ccc(O)cc1O)c1nc(-c2ccccc2)cc(-c2ccccc2)n1 | 25.1 µM (active)
81 | CCCCC(=O)NC(c1ccco1)c1cc(Cl)c2cccnc2c1O (configuration not stated) | inactive
82 | COc1ccc(CN(C)CC(O)COc2ccc(-c3ccccc3)cc2)cc1OC (configuration not stated) | 11.2 µM (active)
83 | CCOc1ccc(-c2csc(/C(C#N)=C\c3ccc(O)c([N+](=O)[O-])c3)n2)cc1 | 8.91 µM (active)
84 | COc1cc(/C=C2\Oc3cc(O)ccc3C2=O)ccc1O | inactive
85 | Cc1cccn2c(=O)c3cc(C#N)/c(=N\C(=O)c4ccncc4)n(CCCOC(C)C)c3nc12 | inactive
86 | CC(=O)c1cccc(NC(=O)c2ccccc2-c2ccccc2C(=O)O)c1 | inactive
87 | NC(=O)c1ccc(NC(=O)COC(=O)c2c3c(nc4ccccc24)/C(=C\c2ccc4c(c2)OCO4)CCC3)cc1 | inactive
88 | COc1ccccc1[C@H]1C(c2ccccc2)=NN(c2ccccc2)[C@@H]1CO | inactive
89 | CCCC/C=C1/CCC(CN(C)C)C1=O (configuration not stated) | 37.7 µM (active)
90 | CCn1c2ccccc2c(=O)c2ccccc21 | inactive
91 | Cc1nc(NC(=O)CSc2nnc(C3CC3)n2C)sc1C | inactive
92 | Cc1cccn2c(=O)c3cc(C(=O)N4CCCCC4)sc3nc12 | inactive
93 | O=C(OCc1ccccc1)N1CCc2ccccc21 | inactive
94 | O=C(c1cccc(F)c1)N1CCCC(C(=O)N2CCN(c3ccccc3)CC2)C1 (configuration not stated) | inactive
95 | Cc1cccc(/N=c2\oc3cc(O)ccc3cc2C(N)=O)c1 | inactive
96 | O=C(Nc1cccc(Cl)c1)NC1CC2CCC(C1)N2Cc1ccco1 (configuration not stated) | inactive
97 | COc1ccc(C(=O)NN=C2CCCC2)cc1 | inactive
